Among the data in PubChem BioAssay AID2314 (National Center for Advancing Translational Sciences (NCATS), 2010) are max response values, retold here.

Where “and” joins values, the source holds several entries; their conditions need not be identical. Equal entries are not always repeated. The campaign covered roughly 300,000 compounds. About 37,000 (12%) were called active. For the sample, actives were picked, then their nearest neighbours and some compounds at random. A number with no mark means an inactive call. No stated cut-off is given here; in the data, active means max response mostly above about 13% (no sharp cut-off); inactive means mostly below about 14%.

The assay is described as follows: Cycloheximide Counterscreen for Small Molecule Inhibitors of Shiga Toxin. Further: read at 38.3 µM for the half of the compounds with a filed dose; 0% is about no effect. As to conditions: cell reporter, cycloheximide protein synthesis inhibition counterscreen; hits give high values. Background: Counterscreens check selectivity or assay interference.
In the case of `CCOc1ccc(N=Cc2c(O)n(-c3cccc(C)n3)c(=O)c3ccccc23)cc1`, the max response is 9.6%.

As to `O=C(N/N=C/c1cccnc1)c1ccc(NC(=O)c2ccc(F)cc2)cc1`, the max response is -1.26%.

Regarding `Cc1ccc(Nc2nc(C)cc(C)c2C(N)=O)cc1`, the max response is -4.97%.

Take `Fc1ccc2nc(N3CCCCC3)sc2c1`: the max response was 29.6% (active).

Take `CC(NC(=O)C(C)(C)C)C(c1cccs1)N1CCN(Cc2ccccc2)CC1` (stereo not drawn): the max response is 1.72%.

Consider `C/C(=N\Nc1cccc(C(=O)O)c1)c1ccc2c(c1)Nc1ccccc1S2`, for which the max response is 31.5% (active).

Regarding `O=C(CSc1nnc2c(n1)[nH]c1ccccc12)NC1CCCCC1`, the max response is -2.06%.

Consider `O=C(NCc1ccccc1Cl)C1CCN(S(=O)(=O)c2cccc3nonc23)CC1`, for which the max response is 7.56%.

With `COc1cccc(-n2cc(C(=O)O)c3ccccc3c2=O)c1`, the max response was -2.23%.

Consider `CC1CCC(NC(=O)CN(C)S(=O)(=O)c2ccc3c(c2)c(=O)n(C)c(=O)n3C)CC1` (stereo not drawn), for which the max response was -2.52%.

In the case of `COC(=O)c1cc(Cl)c(NC(=O)c2ccco2)cc1OC`, the max response is 3.33%.

As for `C=CCn1c(CNC(=O)c2ccco2)nnc1SCC(=O)c1ccc(OC)cc1`, the max response was 0.446%.

As for `O=C(O)C1CC=CCC1C(=O)NCCc1ccccc1` (stereo not drawn), the max response is -2.55%.

With `CC(=O)NC(CC(=O)Nc1nc(-c2ccccc2)c(C(C)=O)s1)c1ccccc1` (stereo not drawn), the max response is -6.12%.

For the compound `COc1cccc(NC(=O)Nc2nnc(N3CCCCC3C)s2)c1` (stereo not drawn), the max response is 43.6% (active).

With `CCN1C(=NCCc2cccnc2)N[C@@H](c2ccccc2)C(C(=O)OC)=C1C`, the max response was 1.37% and -1.46%.

Take `CNS(=O)(=O)c1cccc(C(=O)NCC2CCCCC2)c1`: the max response was -3.55%.

Take `COc1ccc(C2=NS(=O)(=O)N(C)C(C(=O)N(C)Cc3ccccc3)=C2)cc1`: the max response is -2.93%.

With `CC(C)Oc1ccc(C(CC(=O)N2CCOCC2)C(C)C)cc1` (stereo not drawn), the max response was 0.501%.

In the case of `COC(c1ccccc1)(c1ccccc1)C(Oc1nc(C)cc(C)n1)C(=O)O` (stereo not drawn), the max response was -1.54%.

Regarding `O=C(NC1CCCCCC1)c1cccnc1Sc1ccc(Cl)cc1`, the max response is -2.31%.

In the case of `CC(=O)N1c2ccc(S(=O)(=O)NCCC(=O)N(C)C3CCCCC3)cc2CC1C` (stereo not drawn), the max response is 10.2%.

As for `O=C(NCCc1ccco1)c1nn(Cc2ccccc2)c(=O)c2ccccc12`, the max response was 11.7% (active).

On to `CC1CCN(C(=O)Cn2cc(C(=O)c3ccco3)c3ccccc32)CC1`, for which the max response is 23% (active).

For the compound `CC(=O)N1CCc2cc(S(=O)(=O)NC3CCCCC3)ccc21`, the max response was -2.05%.

For the compound `CCCOc1cccc(C(=O)Nc2nnn(CCC)n2)c1`, the max response is 26.2% (active).

For `COC(=O)c1c(NC(=O)CN2C(=O)NC(CCc3ccccc3)C2=O)sc2c1CCCCC2` (stereo not drawn), the max response is -2.51%.

In the case of `C=CCOc1nc2c(c(=O)n(C)c(=O)n2C)n1Cc1ccc(Cl)cc1Cl`, the max response was -2.08%.

`CCOC(=O)c1c(/N=C/C2C(=O)CC(C)(C)CC2=O)sc(C)c1C`: the max response was -5.69%.

With `CCCCNC(=O)N(O)C1N(/N=C/c2ccccc2O)C(=S)SC1(C)C` (stereo not drawn), the max response is 40.5% (active).

With `CN1C(=O)/C(=N/OC(=O)c2ccccc2Br)c2ccccc21`, the max response was 3.18%.

For `CCOC(=O)c1ccc(CS(=O)c2ccc(Cl)cc2)o1` (stereo not drawn), the max response was 25.3% (active).

On to `CNC(=O)CN1C(=O)NC(c2ccccc2)(c2ccccc2)C1=O`, for which the max response was -2.25%.

Regarding `COc1ccccc1C(=O)Nn1cnnc1`, the max response was -2.95%.

Take `CCCS(=O)(=O)N1CCN=C1SCc1cccc(F)c1`: the max response is -1.71%.

With `CC(=O)NC1C(Oc2ccc(C)cc2)OC2COC(c3ccco3)OC2C1O` (stereo not drawn), the max response is -5.51%.

As for `CCN(CC)S(=O)(=O)c1ccc(N(C)Cc2cccc(OC)c2OC)nc1`, the max response is 10.4%.

On to `CC(Oc1ccc(F)cc1)C(=O)N1CCN(c2ncccn2)CC1` (stereo not drawn), for which the max response was -2.63%.

Consider `Cc1cc(NC(=O)CCC(=O)N(CC(=O)NCC2CCCO2)c2ccccc2)no1` (stereo not drawn), for which the max response is -1.66%.

As for `O=S(=O)(c1ccc(F)cc1)N1CCN=C1SCc1cccc(F)c1`, the max response is 7.74%.

Take `Cc1ccc2c(c1)N(CC(=O)N1CCC(C)CC1)C(=O)c1cccnc1O2`: the max response is -1.05%.

Turning to `CCc1c(C)sc(NC(=O)c2ccc(Br)o2)c1C(=O)OC`, the max response is 5.7%.

As to `CC(C)c1ccc(C2C(C(=O)c3ccco3)=C(O)C(=O)N2CC2CCCO2)cc1` (stereo not drawn), the max response was 10.1%.

For `CCCCC(=O)Nc1c2c(nn1-c1ccc([N+](=O)[O-])cc1)CS(=O)(=O)C2`, the max response is -4.82%.

As to `CCN1CCN(c2cc3nc(C)n(Cc4ccccc4)c(=O)c3cc2NC(=O)c2ccccc2F)CC1`, the max response was -3.92%.

`Cc1nn(Cc2ccccc2Cl)c(Cl)c1C(=O)OC(C(=O)NC(N)=O)C(C)C` (stereo not drawn): the max response was -4.81%.

On to `Cc1ccc(Sc2cc(C(=O)c3ccccc3C(=O)O)ccc2[N+](=O)[O-])cc1`, for which the max response was -4.78%.

On to `CCOC(=O)c1ccc2[nH]c3c(c2c1)CCCC3NC=O` (stereo not drawn), for which the max response was 13.2% (active).

Turning to `Cc1c(Cl)cccc1NC(=O)[C@@]1(CC(=O)O)CC(/C=C/c2ccccc2)=NO1`, the max response is 9.29%.

In the case of `Cc1cccn2c(=O)c(/C=C(\C#N)C(N)=O)c(N3CCCCCC3)nc12`, the max response is 12.8%.

For `COC(=O)C1=C(Nc2ccc(C)cc2)C=C(C)C(C(=O)OC)C1c1ccc(F)cc1` (stereo not drawn), the max response is 10.3%.

As to `COC(=O)CNC(=O)c1cc(-c2ccncc2)nc2ccccc12`, the max response was 7.25%.

On to `O=C(Nc1cccc(-c2cccc(Cl)c2)c1)C1CCN(C2CCC2)CC1`, for which the max response was -5.18%.

`C=C(C)c1cccc(C(C)(C)NC(=O)NC2CCCC2)c1`: the max response was -2.37%.

`CCOc1ccccc1Nc1nnc(SCc2ccc(C(=O)OC)o2)s1`: the max response is -4.31%.

Consider `COc1ccccc1Nc1nc(N)nc(CN(C)C2CCCCC2)n1`, for which the max response was -1.19%.

Consider `O=c1c(-c2ccccc2)coc2cc(O)ccc12`, for which the max response is 51.6% (active).

As for `O=C(Nc1ccncc1)c1cc2ccccc2o1`, the max response is 22.3% (active).

With `COc1ccccc1NC(=O)c1cc(N2C(=O)C3C4CCC(C4)C3C2=O)ccc1Cl` (stereo not drawn), the max response is 21.1%.

Regarding `COc1cccc(NC(=O)CN(C)C(=O)/C=C/c2cc(OC)ccc2OC)c1`, the max response was -0.59%.

Regarding `Cc1n[nH]c(=O)n1-c1ccc(C(C)C)cc1`, the max response is 4.16%.

On to `COc1ccc(N2CCC(CNC(=S)Nc3c(C)cccc3C)C2)cc1` (stereo not drawn), for which the max response was -1.13%.

As to `CCN1CCC2(CC1)N=C(c1ccc(F)cc1)C(=S)N2C(=O)c1ccc(C)cc1`, the max response is -0.381%.

As for `Cc1ccc(S(=O)(=O)NCC(=O)N(CC(=O)NC(C)(C)C)Cc2cccs2)cc1`, the max response is 0.104%.

`O=C(Nc1ccccc1Cl)NC1(C(=O)N2CCOCC2)CCCCC1`: the max response is -1.76%.

`COc1cccc(NC(=O)NCCN2CCCCC2)c1`: the max response was 0.722%.

For the compound `CCN(CC)c1ccc(/C=N/NC(=O)c2cnccn2)c(O)c1`, the max response is 28.1% (active).

Take `COC(=O)c1ccc(N2CCOCC2)c(NC(=O)c2ccc3c(c2)OCCO3)c1`: the max response was 0.234%.

Take `O=C(CCS(=O)(=O)c1ccccc1)Nc1nc2c(s1)CCCC2`: the max response was 5.94%.

As for `Oc1ccccc1N1CCN(C(=S)NCc2ccccc2)CC1`, the max response was 31.8% (active).

For `Cc1nc(-c2ccc(Cl)cc2)sc1C1(C)CC(c2ccccc2F)=NO1` (stereo not drawn), the max response was 20.7% (active).

For `Cc1cccc(NC(=O)CN2CCCN(S(=O)(=O)c3ccc(Br)s3)CC2)c1`, the max response is 19.9%.

For `CC(C)(C)c1ccc(NC(=O)COC(=O)CCc2nc3ccccc3c(=O)[nH]2)cc1`, the max response is 14.2% (active).

For `O=C(COc1ccccc1)Nc1ccc(N2CCN(C(=O)c3cccs3)CC2)cc1`, the max response is -1.71%.

In the case of `COC(=O)c1cc(NC2c3ccccc3C(=O)N2c2ccc(Cl)cn2)cc(C(=O)OC)c1` (stereo not drawn), the max response is 13.7% (active).

As to `O=C1C2CCCN2C(=O)N1CCCCN1CCN(c2cccc(C(F)(F)F)c2)CC1` (stereo not drawn), the max response was -0.302%.

With `COc1ccc(C(=O)NC2CC(C)(C)NC(C)(C)C2)cc1OC`, the max response was -1.7%.

Turning to `COc1ccc(C(C)NC(=O)C23CC4CC(CC(C4)C2)C3)cc1` (stereo not drawn), the max response was -0.477%.

`CC(C)Cc1cc(C(=O)Nc2cc(Br)ccc2O)no1`: the max response is 31.8% (active).

Consider `Cc1nc(Cl)c(C#N)c2c1CCCC2`, for which the max response is 4.78%.

For `Brc1ccccc1C1Nc2cccc3cccc(c23)N1`, the max response was -2.34%.

`CCOc1ccc(C(C(=O)NC2CCCC2)N(C(=O)c2snc(C(N)=O)c2N)C2CCCC2)cc1` (stereo not drawn): the max response is -3%.

Consider `O=C(c1ccc(F)cc1)n1cc(C(=S)N2CCOCC2)c2ccccc21`, for which the max response is 7.24%.

On to `CC(=O)Nc1cccc(NC(=O)CSc2nccn2Cc2ccc(F)cc2)c1`, for which the max response was -0.128%.

Take `Cc1c(C)c(C)c(S(=O)(=O)N2CCC3(CC2)OCCO3)c(C)c1C`: the max response is -1.61%.

For `O=C(C1CC(=O)N(C2CCCCC2)C1)N1CCN(c2ccccc2)CC1` (stereo not drawn), the max response is -1.46%.

On to `CCn1cc(C(=O)N[C@@H](C)C(=O)NCCO)c(=O)c2cc3c(cc21)OCO3`, for which the max response was -1.13%.

For the compound `CCNC(=S)N(CCN(CC)CC)Cc1cc2cc3c(cc2[nH]c1=O)OCCO3`, the max response is -0.726%.

With `Cc1ccc(C2CN(C)CC2C(=O)c2ccc(F)cc2)cc1` (stereo not drawn), the max response is -3.61%.

On to `CCCN(CCC)c1nc2c(C)cccn2c(=O)c1/C=C1/SC(=S)N(Cc2ccco2)C1=O`, for which the max response is 3.29%.

With `CC(C)OC(=O)CN1C(=O)c2ccccc2C1=O`, the max response was 0.757%.

In the case of `S=c1nc2ccccc2c2nc(-c3cccnc3)[nH]n12`, the max response was -3.11%.

`Cc1ccc(C(=O)N/C(=C\c2cccs2)C(=O)NCCc2ccccn2)cc1C`: the max response was 31.4% (active).
